This is a sample that favours compounds with a hit; in the whole collection about 1.8% have one here.
VDR inhibitor = inhibitors of human vitamin D receptor. VDR-SRC2-3 peptide fluorescence polarization, 2 h. Potency, µM, for the others: max response, negative = inhibition, usual class: inhibitors. 400,000 tested, 0.93% active; note: % is set by controls: 0 for no effect and ±100 for the full control effect
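Compounds are added to VDR with labelled SRC2-3 coactivator peptide and held 2 h at room temperature. Inhibition of the VDR–peptide interaction is then read as a change in fluorescence polarization.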
Vif-APOBEC3F blk = Vif-A3F binding inhibition; HeLa A3F-eYFP + Vif (tagged APOBEC3F with the HIV-1 protein that degrades it), YFP fluorescence increase; 390,000 tested, 0.2% active; Potency, µM (doses to about 46.1 µM), for the others: at the top dose activity, negative = active; note: % of control where 0% means no effect; nearly all actives have a fitted effect of over 65% in size
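Fluorescence increase (Ex 488/Em 500-530) after overnight compound treatment at 37 deg C flags inhibition of Vif-driven A3F-eYFP loss in stable HeLa A3F-eYFP/Vif cells seeded overnight beforehand.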
TrxR1 inh = rat TrxR1 inhibition; 390,000 tested, 1% active; AID 588453; Potency, µM (highest dose often 114 µM), inactives show at the top dose activity change, negative = inhibition, most hits filed as inhibitors; recombinant rTrxR1, NADPH fluorescence consumption, selenite substrate; note: % is set by controls: 0 for no effect and ±100 for the full control effect; nearly all actives have a fitted effect of over 65% in size
Target sequence (O89049 whole entry, looked up): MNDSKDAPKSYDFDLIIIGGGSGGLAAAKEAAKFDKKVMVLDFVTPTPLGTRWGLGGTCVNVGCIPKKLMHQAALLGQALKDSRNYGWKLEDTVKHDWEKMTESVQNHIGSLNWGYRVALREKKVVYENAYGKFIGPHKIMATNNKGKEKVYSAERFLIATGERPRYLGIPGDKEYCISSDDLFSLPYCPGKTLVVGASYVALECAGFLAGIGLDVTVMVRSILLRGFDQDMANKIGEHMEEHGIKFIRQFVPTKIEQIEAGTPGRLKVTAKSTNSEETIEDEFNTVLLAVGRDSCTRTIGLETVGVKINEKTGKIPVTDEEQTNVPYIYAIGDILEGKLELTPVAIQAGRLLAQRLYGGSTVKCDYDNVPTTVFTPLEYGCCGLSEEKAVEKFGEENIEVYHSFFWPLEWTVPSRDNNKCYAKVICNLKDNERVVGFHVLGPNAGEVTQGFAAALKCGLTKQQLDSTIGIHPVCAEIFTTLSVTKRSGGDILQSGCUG
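Rat TrxR1 (90 nM in the dispensed reagent) was pre-reduced with 400 uM NADPH for 5 min at room temperature, then incubated with compound for 15 min. After 400 uM selenite was added, NADPH fluorescence (Ex 340/Em 450 nm) was followed for 8 min.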
TrxR1 substrate = substrates of rat thioredoxin reductase 1; O89049; 390,000 tested, 0.01% active; purified TrxR1 substrate turnover, NADPH consumption readout; AID 588456; Potency, µM (series often up to 114 µM), inactives show at the highest dose activity change, negative = substrate turnover; note: % is set by controls: 0 for no effect and ±100 for the full control effect; nearly all actives have a fitted effect of over 50% in size
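Rat TrxR1, dispensed at 90 nM, was prereduced with 400 uM NADPH (final) for 5 min at ~22 deg C, then incubated with compound 15 min before 400 uM selenite. A first-read NADPH fluorescence drop versus no-compound background flagged substrates.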
Vif-APOBEC3G blk = inhibitors of Vif-APOBEC3G interaction; Q9HC16; AID 602310; HeLa A3G-eYFP + Vif (tagged APOBEC3G with the HIV-1 protein that degrades it), YFP fluorescence, overnight; Potency, µM (titrated, usually from 46.1 µM), for the others: at the top dose activity, negative = active, most hits filed as inhibitors; 410,000 tested, 0.076% active; note: % is set by controls: 0 for no effect and ±100 for the full control effect; nearly all actives have a fitted effect of over 60% in size
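HeLa cells stably expressing Vif and C-terminally eYFP-tagged A3G, seeded overnight at 37 deg C, then exposed to compound by pintool overnight at 37 deg C. Rise in yellow fluorescence (Ex 488/Em 500-530, Acumen) marks blocked Vif-driven A3G degradation.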
* marks the source's active call; other numbers are inactive results; ? = inconclusive; · = no result given; [ ] = remark or other dose. Calls come from the whole dose curve; as a rule, active = well fitted curve in the direction sought with a large enough effect; inconclusive = small, poorly fitted or top-dose-only effect, or another doubt; inactive = no such curve, though single readings can be large; an effect the other way counts as inactive or inconclusive. Potency is the fitted concentration of half-maximal effect.

SMILES | VDR inhibitor | Vif-APOBEC3F blk | TrxR1 inh | TrxR1 substrate | Vif-APOBEC3G blk
COc1ccc(N=c2ssnc2Cl)cc1 | ? | 3% | ? | -21% | 8%
Cc1nc(NC(=O)COC(=O)/C=C/c2ccco2)c(Cl)cc1Cl | ? | 1% | 40µM* | 4% | -7%
O=C1c2ccccc2[C@@H]2CC(O)C(O)CCN12 (some centres undefined) | -15% | -4% | 23% | 4% | -2%
O=C1c2ccccc2C(=O)C12OC2c1ccc(Cl)cc1Cl (centres undefined) | 89µM* | 5% | -23% | 2% | -21%
COc1ccc(C(=O)c2sc3nc(-c4ccc(C)cc4)cc(C(F)(F)F)c3c2N)cc1 | -7% | 1.3µM* | 12% | 1% | 8.9µM*
O=C(Cc1ccc(S(=O)(=O)N2CCOCC2)s1)Nc1ccccc1N1CCCC1 | 6% | -3% | 11µM* | -2% | 0%
CCCCN(CC)C(=O)CSc1nc2n[nH]c(C)c2c(=N)n1-c1ccc(CC)cc1 | 7% | 1% | 17%[57.1 µM] | -2%[57.1 µM] | -6%
Cc1ccc(OCC(=O)Sc2ccc(C)cc2)cc1 | 45µM* | 5% | ? | -11% | 2%
CCc1nnc(NS(=O)(=O)c2ccc(NC(=S)NC(=O)c3ccc(Br)cc3)cc2)s1 | ? | ? | 50µM* | -19% | -6%
COc1ccccc1NC(=O)c1oc2ccccc2c1NC(=O)c1cccc(OC)c1OC | -25% | -12% | 32% | 23% | 5.6µM*
O=C(C1=C(O)C(=O)N(CCN2CCOCC2)C1c1cccc(F)c1)c1cc2ccccc2o1 (centres undefined) | -27% | -6% | ? | -12% | -5%
Cc1ccc(NC(=S)Nc2cccc3cnccc23)cc1C | ? | -14% | -46% | -5% | -6%
O=C(O)c1ccccc1NS(=O)(=O)c1ccc(NNC(=S)Nc2ccc(OC(F)F)cc2)c([N+](=O)[O-])c1 | ? | 14% | 50µM* | -17% | 0%
Cc1ccccc1Oc1nc2c(C)cccn2c(=O)c1/C=C(\C#N)C(=O)Nc1c(C)n(C)n(-c2ccccc2)c1=O | 50µM* | -19% | -33% | -11% | -16%
NCCSSCCN | 25µM* | -6% | 214%[57.1 µM] | ? | -2%
CC(C)(C)NC(=O)C(c1ccncc1)N(Cc1ccco1)C(=O)c1ccc(-c2ccccc2)[nH]1 (centres undefined) | 71µM* | 2% | ? | -5%[57.1 µM] | -27%
Cn1cnc([N+](=O)[O-])c1S(=O)(=O)Oc1ccccc1 | 25µM* | 0% | ? | -5%[2.29 µM] | -11%
Cc1ccc(S(=O)(=O)N2CCN(c3nc(-c4ncccn4)nc4ccccc34)CC2)cc1 | -4% | · | 5% | -2% | ·
CC(=O)N1CN(Cc2ccccn2)Cc2c1sc1c2CCCC1 | -8% | 0% | 50µM* | -2% | -3%
Cc1cc(C)c2cc(C#N)c(SCC(=O)NCc3ccco3)nc2c1 | 7% | 0% | 56µM* | 1% | -13%
N#C/C(=C/c1ccc(Cl)cc1)c1nc(-c2ccc(Br)cc2)cs1 | -11% | 4% | -4% | 6% | -5%
CNc1ccc(/C=C2\C=Cc3ccccc32)cc1Cl | · | · | -24% | -10% | -23%
N#Cc1ccc(/C=C2\C=Cc3ccccc32)cc1 | · | · | -2% | 3% | -10%
O=c1c2ncn([C@@H]3O[C@@H]4COP(=O)(O)O[C@H]4[C@H]3O)c2nc2[nH]c(-c3ccccc3)cn12 | 7% | · | · | · | ·
CN(C)Cc1ccccc1-c1cc(Nc2ccccc2)ncn1 | 5% | · | · | · | ·
SMILES | VDR inhibitor | Vif-APOBEC3F blk | TrxR1 inh | TrxR1 substrate | Vif-APOBEC3G blk
COc1cc2c(NC3CCN(C)CC3)nc(N3CCN(C)CC3)nc2cc1OCCCN(C)C | · | · | -34% | 67% | 0%
CCc1ccc(NC(=O)CC2C(=O)OCCN2CC)cc1 (centres undefined) | -29% | 3% | 6.3µM* | 10%[11.4 µM] | -4%
O=C(COc1ccccc1C(=O)Nc1ccccc1)NC1CCCCC1 | · | · | 7% | 5% | ·
CCOC(=O)c1nc(S(C)(=O)=O)ncc1N1CCOCC1 | 2% | -4% | 4% | 3% | -1%
N#C/C(=C\c1ccc(-c2ccc(Cl)c(C(=O)O)c2)o1)c1nc2ccccc2[nH]1 | -14% | ? | -34% | -28% | ?
O=C(CSc1ccc(-c2ccccn2)nn1)N1CCCC1 | 71µM* | -8% | -54% | 1% | -5%
C=C(c1ccc2ccccc2n1)c1cccs1 | · | · | -12% | -7% | 5%
Fc1ccc(Nc2nc3nonc3nc2Nc2cccc(C(F)(F)F)c2)cc1 | -2% | 1% | 25% | -6% | 2%
O=C(CC1Sc2ncnn2C1=O)Nc1ccc(Cl)cc1 (centres undefined) | -4% | -12% | ? | 8%[57.1 µM] | -2%
O=C(CCN1C(=O)c2ccccc2C1=O)Nc1sc2c(c1C(=O)NCc1ccco1)CCCC2 | -16% | 3% | 20µM* | 1%[57.1 µM] | 2%
Nc1ccc(/C=C/c2nc3ccccc3s2)cc1 | · | · | 16% | -7% | -1%
CCOC(=O)/C(C#N)=C\C=C1C=CN(C)C=C1 | -5% | 22µM* | ? | -17%[57.1 µM] | ?
CN(C)CCNc1ccc2ncn3c4ccc(O)cc4c(=O)c1c23 | 10% | 25µM* | -13% | -10% | ?
N#Cc1ccc(CS(=O)(=O)c2nnnn2-c2ccccc2)cc1 | 45µM* | · | · | · | ·
CCC(=O)Nc1nc(=S)ss1 | 45µM* | -19% | -23%[57.1 µM] | 4%[57.1 µM] | 1%
COc1ccc2nc(Cl)c(C3CC(c4ccco4)=NN3C(=O)CCC(=O)O)cc2c1 (centres undefined) | -7% | -4% | -6%[57.1 µM] | 7%[57.1 µM] | 1%
CC1Cc2cc(S(=O)(=O)N(C)c3ccc(Br)cc3)ccc2N1C(=O)C1CC1 (centres undefined) | 1% | -17% | 19% | -5% | 6%
Fc1cccc(C[n+]2csc3ccccc32)c1 | 32µM* | -10% | ? | -9% | 1%
Cc1nnnn1/C(=C\c1ccccc1)C(=O)OCC(=O)Nc1ccc(Cl)cc1F | 40µM* | 5% | ? | 10% | -21%
CCCCCCCC/C=C/CCCCCCCC(=O)NCCOP(=O)(O)O | 28µM* | · | · | · | ·

Compound activity deposited in PubChem by National Center for Advancing Translational Sciences (NCATS).
